According to PubChem BioAssay (NCI):
The panel holds about 79,000 compounds, 15% with a hit somewhere; the sample as a whole holds those more often. Calls of active or inactive are those of the source. No stated cut-off is given here; in the data, active means growth inhibition above about 70%; inactive means the rest.

Assays:
[1] = NCI Yeast Anticancer Drug Screen. Data for the rad52 strain (AID 147);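 further: 0% = growth of vehicle-treated control cultures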; conditions: S. cerevisiae rad52 mutant growth inhibition, active compounds read high
Summary of the method: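 DNA repair-defective yeast; compound exposure; growth scored against vehicle controls.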

[2] = NCI Yeast Anticancer Drug Screen. Data for the wt1 strain (AID 149);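 further: 0% = growth of vehicle-treated wt1 cultures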; conditions: S. cerevisiae wt1 strain (SPY 50644) growth inhibition, active compounds read high
Summary of the method: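 wt1 strain grown with compound or vehicle; inhibition taken from the growth difference.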

[3] = NCI Yeast Anticancer Drug Screen. Data for the rad50EPP+ strain (AID 151);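 further: 0% = growth of vehicle-treated control cultures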; conditions: S. cerevisiae rad50 mutant strain, active compounds read high
Summary of the method: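 rad50EPP+ yeast treated with test compounds. Readout: growth vs vehicle control.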

[4] = NCI Yeast Anticancer Drug Screen. Data for the mgt1 strain (AID 153); conditions: S. cerevisiae mgt1 mutant growth inhibition, active compounds read high
Summary of the method: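 Growth inhibition relative to vehicle controls was scored for the mgt1 yeast strain after compound exposure.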

[5] = NCI Yeast Anticancer Drug Screen. Data for the rad50 strain (AID 155);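 further: 0% = growth of vehicle-only cultures of the same strain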; conditions: S. cerevisiae rad50 strain growth inhibition, active compounds read high
Summary of the method: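 DNA repair mutant yeast, compound exposure, growth read-out; inhibition is taken relative to vehicle.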

[6] = NCI Yeast Anticancer Drug Screen. Data for the mec2-1 strain (AID 157); conditions: S. cerevisiae mec2-1 strain, active compounds read high
Summary of the method: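 Growth inhibition is read against vehicle-treated controls after compound exposure of the mec2-1 yeast strain, which is defective in DNA damage repair or cell cycle control.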

[7] = NCI Yeast Anticancer Drug Screen. Data for the rad14 strain (AID 159);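 further: 0% = growth of vehicle-treated control cultures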; conditions: S. cerevisiae rad14 strain growth inhibition, active compounds read high
Summary of the method: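 DNA repair-defective yeast, compound-exposed; % growth inhibition derived by comparison with vehicle-treated controls.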

[8] = NCI Yeast Anticancer Drug Screen. Data for the sgs1 mgt1 strain (AID 161);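 further: 0% = growth of cultures given vehicle only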; conditions: S. cerevisiae sgs1 mgt1 strain, active compounds read high
Summary of the method: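 Percent growth inhibition was derived by comparing compound-exposed mutant yeast with vehicle-exposed cultures. The strain carries alterations in DNA damage repair.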

[9] = NCI Yeast Anticancer Drug Screen. Data for the CLN2oe strain (AID 163);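 further: 0% = growth of vehicle-only control cultures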; conditions: S. cerevisiae CLN2oe strain, active compounds read high
Summary of the method: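 Compound-treated yeast; growth vs vehicle ctrl = % inhibition. Genetically altered strain (cell-cycle control).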

[10] = NCI Yeast Anticancer Drug Screen. Data for the cln2 rad14 strain (AID 165);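 further: 0% = growth equal to vehicle treated cultures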; conditions: S. cerevisiae cln2 rad14 strain, active compounds read high
Summary of the method: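 Growth inhibition, relative to vehicle-treated controls, is the read-out. The test organism is a yeast strain with defined genetic alterations, cln2 rad14.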

[11] = NCI Yeast Anticancer Drug Screen. Data for the bub3 strain (AID 167); conditions: S. cerevisiae bub3 mutant strain, active compounds read high
Summary of the method: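 In this screen, a yeast mutant lacking normal mitotic checkpoint function is challenged with compound. Relative growth versus vehicle gives the inhibition value.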

[12] = NCI Yeast Anticancer Drug Screen. Data for the wt2 strain (AID 169);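 further: 0% = growth of vehicle-treated yeast cultures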; conditions: S. cerevisiae wt2 strain growth inhibition, active compounds read high
Summary of the method: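 Compound exposure of yeast; growth compared with vehicle controls; inhibition reported.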

[13] = NCI Yeast Anticancer Drug Screen. Data for the sgs1 strain (AID 173);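 further: 0% = growth of vehicle-only control cultures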; conditions: S. cerevisiae sgs1 mutant, active compounds read high
Summary of the method: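 Compounds applied to genetically altered yeast; growth compared with vehicle-treated cultures to give % inhibition.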

[14] = NCI Yeast Anticancer Drug Screen. Data for the mlh1 rad18 strain (AID 175); conditions: S. cerevisiae mlh1 rad18 strain growth inhibition, active compounds read high
Summary of the method: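 Cells of a genetically altered yeast strain, deficient in DNA damage repair, were treated with compound. Their growth was then compared with that of vehicle-treated cultures to give inhibition.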

[15] = NCI Yeast Anticancer Drug Screen. Data for the rad18 strain (AID 177); conditions: S. cerevisiae rad18 mutant growth inhibition, active compounds read high
Summary of the method: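 Compounds are applied to a repair-deficient yeast strain, and growth is compared with that of vehicle-treated cultures to give percent inhibition.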

[16] = at 5.0 µM (retest, dose inferred, filed as 0.5)
[17] = at 50.0 µM (retest, dose inferred, filed as 5.0)

Measured: growth inhibition

CN(C)CCN1C(=O)c2cccc3cc([N+](=O)[O-])cc(c23)C1=O
inactive: [1]; at 1.2 µM 22% | [1]; at 3.7 µM 58% | [1]; at 11.0 µM 63% | [2]; at 1.2 µM 16% | [2]; at 3.7 µM 0% | [2]; at 11.0 µM -9% | [2]; at 33.0 µM -4% | [2]; at 100.0 µM 23% | [3]; at 1.2 µM 13% | [3]; at 3.7 µM 25% | [3]; at 11.0 µM 28% | [3]; at 33.0 µM 66% | [4]; at 1.2 µM -11% | [4]; at 3.7 µM -13% | [4]; at 11.0 µM 4% | [4]; at 33.0 µM 5% | [4]; at 100.0 µM 68% | [5]; at 1.2 µM 13% | [5]; at 3.7 µM 35% | [5]; [16] 28% | [5]; at 11.0 µM 52% | [6]; at 1.2 µM -4% | [6]; at 3.7 µM 2% | [6]; [16] 2% | [6]; at 11.0 µM -9% | [6]; at 33.0 µM -6% | [6]; [17] 13% | [6]; at 50.0 µM 7.05% | [6]; at 100.0 µM 48% | [7]; at 1.2 µM 2% | [7]; at 3.7 µM 6% | [7]; at 11.0 µM 12% | [7]; at 33.0 µM -1% | [7]; at 100.0 µM 34% | [8]; [16] 11% | [8]; [17] 51% | [8]; at 50.0 µM -10.9% | [9]; at 1.2 µM 18% | [9]; at 3.7 µM 28% | [9]; at 11.0 µM 41% | [9]; at 33.0 µM 36% | [9]; at 100.0 µM 69% | [10]; [16] 5% | [10]; [17] 38% | [10]; at 50.0 µM -26.2% | [11]; at 1.2 µM -1% | [11]; at 3.7 µM 16% | [11]; [16] -6% | [11]; at 11.0 µM 21% | [11]; at 33.0 µM 18% | [11]; [17] 21% | [11]; at 50.0 µM -4.65% | [11]; at 100.0 µM 47% | [12]; at 1.2 µM -3% | [12]; at 3.7 µM 0% | [12]; at 11.0 µM -1% | [12]; at 33.0 µM 1% | [12]; at 100.0 µM 30% | [13]; at 1.2 µM -24% | [13]; at 3.7 µM -2% | [13]; at 11.0 µM 8% | [13]; at 33.0 µM 12% | [13]; at 100.0 µM 61% | [14]; [16] 6% | [14]; [17] 45% | [15]; at 1.2 µM 10% | [15]; at 3.7 µM 16% | [15]; at 11.0 µM 17% | [15]; at 33.0 µM 25%
active: [1]; at 33.0 µM 90% | [1]; at 100.0 µM 93% | [3]; at 100.0 µM 83% | [5]; at 33.0 µM 87% | [5]; [17] 93% | [5]; at 50.0 µM 72.6% | [5]; at 100.0 µM 94% | [15]; at 100.0 µM 80%

COc1ccc(C(C#N)=C2C=CC(=NO)C=C2)cc1
inactive: [1]; at 1.2 µM 11% | [1]; at 3.7 µM 34% | [2]; at 1.2 µM -1% | [2]; at 3.7 µM -2% | [2]; at 11.0 µM 14% | [3]; at 1.2 µM 42% | [4]; at 1.2 µM 0% | [4]; at 3.7 µM 18% | [5]; at 1.2 µM 18% | [5]; at 3.7 µM 38% | [5]; [16] 23% | [5]; [17] 62% | [5]; at 50.0 µM 65.4% | [6]; at 1.2 µM 1% | [6]; at 3.7 µM 16% | [6]; [16] -2% | [6]; [17] 25% | [7]; at 1.2 µM 13% | [7]; at 3.7 µM 19% | [8]; [16] 51% | [9]; at 1.2 µM 7% | [9]; at 3.7 µM 11% | [9]; at 11.0 µM 58% | [9]; at 33.0 µM 55% | [9]; at 100.0 µM 68% | [10]; [16] 17% | [10]; [17] 41% | [10]; at 50.0 µM 60.3% | [11]; at 1.2 µM -1% | [11]; at 3.7 µM 7% | [11]; [16] 24% | [11]; at 11.0 µM 22% | [11]; at 33.0 µM 42% | [12]; at 1.2 µM -9% | [12]; at 3.7 µM 42% | [13]; at 1.2 µM 5% | [13]; at 3.7 µM 32% | [14]; [16] 48% | [15]; at 1.2 µM 11% | [15]; at 3.7 µM 38%
active: [1]; at 11.0 µM 89% | [1]; at 33.0 µM 96% | [1]; at 100.0 µM 96% | [2]; at 33.0 µM 96% | [2]; at 100.0 µM 97% | [3]; at 3.7 µM 70% | [3]; at 11.0 µM 90% | [3]; at 33.0 µM 93% | [3]; at 100.0 µM 93% | [4]; at 11.0 µM 88% | [4]; at 33.0 µM 97% | [4]; at 100.0 µM 91% | [5]; at 11.0 µM 81% | [5]; at 33.0 µM 96% | [5]; at 100.0 µM 95% | [6]; at 11.0 µM 96% | [6]; at 33.0 µM 97% | [6]; at 50.0 µM 88.2% | [6]; at 100.0 µM 98% | [7]; at 11.0 µM 83% | [7]; at 33.0 µM 96% | [7]; at 100.0 µM 82% | [8]; [17] 79% | [8]; at 50.0 µM 87.7% | [11]; [17] 82% | [11]; at 50.0 µM 85.8% | [11]; at 100.0 µM 72% | [12]; at 11.0 µM 84% | [12]; at 33.0 µM 99% | [12]; at 100.0 µM 99% | [13]; at 11.0 µM 87% | [13]; at 33.0 µM 99% | [13]; at 100.0 µM 98% | [14]; [17] 85% | [14]; at 50.0 µM 91.5% | [15]; at 11.0 µM 90% | [15]; at 33.0 µM 97% | [15]; at 100.0 µM 96%
